Drawing on PubChem BioAssay, this text covers composite z-score and z-score for 18 compounds.

Structures are written as SMILES.

Test [1] concerns Human papillomavirus type 1a protein E7 (residues 44-93). Description: small molecules binding HPV E7 44-93 – biochemical, small-molecule microarray, residues 44-93, 635 nm fluorescence, primary screen (AID 1108).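 Note: E7 fragment applied at 1 µg/mL in TBST for 1 h at 4 C; score combines spot fluorescence with its signal to noise ratio.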 As to conditions: fluorescence 635 nm, higher = more signal.
A short description of test [2]: hepatitis C replication reporter changes, two-sided – Huh7 cells, luciferase reporter, HCV replication inhibitor project, primary screen (AID 1109).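 Note: huh7 hepatoma cells harbouring a luciferase neomycin HCV replicon reporter; luciferase luminescence as measure of HCV replicon replication; test concentration not given here.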 As to conditions: Huh7 HCV replicon luciferase reporter, 48 h; higher = more signal.
For test [3], the target named is Left-right determination factor 2 (Homo sapiens) (UniProt O00292). In words: small molecules binding LEFTY2 protein – biochemical, small-molecule microarray, 635 nm fluorescence scan, primary screen (AID 1110). Conditions: higher = more signal.
Test [4] concerns the target Calmodulin-1 (Homo sapiens) (UniProt P0DP23). In words: small molecules binding calmodulin-1 with EGTA – biochemical, small-molecule microarray, Cy5-labelled CALM1, profiling panel (AID 1111).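 Note: labelled calmodulin applied in Tris saline Tween buffer holding calcium plus EGTA and DTT.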 As to conditions: Cy5-CALM1 binding fluorescence, higher = more signal.
The target is the same in test [5]. In words: small molecules binding Ca-loaded calmodulin-1 – biochemical, small-molecule microarray, Cy5-labelled CALM1, plus calcium, artefact control for SMM control-protein annotation, profiling panel (AID 1112).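 Note: score merges spot fluorescence with signal to noise from triplicate slides.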 Conditions: Cy5-CALM1 binding fluorescence, higher = more signal.
Test [6] can be described thus: probe aWnt5a binding to arrayed compounds – biochemical, biotinylated probe, 635/667 nm fluorescence, primary screen (AID 1113).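 Note: score merges 667 nm fluorescence intensity with signal-to-noise per printed feature.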 As to conditions: small-molecule microarray, higher = more signal.
Test [7] can be described thus: probe aShh binding to arrayed compounds – biochemical, biotinylated probe, 635/667 nm fluorescence, primary screen (AID 1114).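 Note: probe is biotin-labelled aShh protein from a stem cell growth factor screen; measures binding of labelled protein to compounds printed on the slide; score merges feature fluorescence at 667 nm with signal-to-noise.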 As to conditions: small-molecule microarray, higher = more signal.
The nature of test [8]: probe aNog binding to arrayed compounds – biochemical, biotinylated probe, 635/667 nm fluorescence, primary screen (AID 1115).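 Note: probe is biotinylated aNog protein used at 0.15 µg/mL for 1 h at 4 C; z-score combines 667 nm fluorescence of each spot with its signal to noise.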 Conditions: small-molecule microarray, higher = more signal.
Test [9] addresses Torsin-1A-interacting protein 1 (Homo sapiens) (UniProt Q5JTV8). Description: compound microarray binding of lysate hLAP1 – cell lysate, small-molecule microarray, COS7 lysate, 635/667 nm fluorescence, primary screen (AID 1116). As to conditions: 635 nm fluorescence, higher = more signal.
The target of test [10] is Alpha-bungarotoxin (Bungarus multicinctus) (UniProt P60615). Description: compounds binding labelled alpha-BTX control protein – biochemical, small-molecule microarray, Alexa647 label, 635/667 nm fluorescence, artefact control for SMM control protein annotation, profiling panel (AID 1117). Conditions: alpha-BTX-A647 binding fluorescence, higher = more signal.
Alpha-bungarotoxin (Bungarus multicinctus), sequence (P60615 whole entry, looked up): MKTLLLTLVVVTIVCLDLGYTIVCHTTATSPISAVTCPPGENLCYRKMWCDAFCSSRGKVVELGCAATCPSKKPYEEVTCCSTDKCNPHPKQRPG

Torsin-1A-interacting protein 1 (Homo sapiens), sequence (Q5JTV8 whole entry, looked up): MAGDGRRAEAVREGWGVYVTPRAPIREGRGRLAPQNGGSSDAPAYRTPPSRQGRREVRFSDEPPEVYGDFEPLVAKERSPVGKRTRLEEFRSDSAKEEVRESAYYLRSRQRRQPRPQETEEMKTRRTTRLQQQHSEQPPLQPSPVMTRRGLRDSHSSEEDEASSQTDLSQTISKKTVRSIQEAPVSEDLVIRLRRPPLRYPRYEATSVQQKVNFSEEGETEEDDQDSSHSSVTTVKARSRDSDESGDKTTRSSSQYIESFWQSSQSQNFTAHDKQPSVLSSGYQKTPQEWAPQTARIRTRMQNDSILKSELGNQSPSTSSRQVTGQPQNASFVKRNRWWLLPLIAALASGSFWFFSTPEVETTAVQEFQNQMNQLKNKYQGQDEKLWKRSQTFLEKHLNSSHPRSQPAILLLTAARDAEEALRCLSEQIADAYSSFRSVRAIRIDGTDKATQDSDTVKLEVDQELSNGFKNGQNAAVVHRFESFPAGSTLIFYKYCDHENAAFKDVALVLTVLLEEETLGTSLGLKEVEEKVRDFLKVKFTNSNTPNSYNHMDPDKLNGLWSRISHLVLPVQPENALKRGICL
Left-right determination factor 2 (Homo sapiens), sequence (O00292 whole entry, looked up): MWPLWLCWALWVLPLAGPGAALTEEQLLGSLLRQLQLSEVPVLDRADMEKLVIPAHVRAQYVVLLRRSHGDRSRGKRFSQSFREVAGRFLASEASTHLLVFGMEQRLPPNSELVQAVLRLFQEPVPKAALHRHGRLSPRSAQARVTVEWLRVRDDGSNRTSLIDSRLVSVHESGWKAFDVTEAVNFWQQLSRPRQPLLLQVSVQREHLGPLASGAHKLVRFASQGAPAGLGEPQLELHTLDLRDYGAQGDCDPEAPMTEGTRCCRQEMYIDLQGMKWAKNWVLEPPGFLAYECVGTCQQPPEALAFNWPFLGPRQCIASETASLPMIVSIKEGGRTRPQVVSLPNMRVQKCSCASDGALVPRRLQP

`CCN1C(=O)[C@H]2[C@H]3[C@H](O)[C@H](O)CC(=NO[C@@H]4O[C@H](COC(C)=O)[C@@H](OC(C)=O)[C@H](OC(C)=O)[C@H]4OC(C)=O)[C@@H]3CC[C@H]2C1=O`: the composite z-score in test [1] is 0.519; in test [3] it was 0.671; in test [4], -0.41; in [5], -0.564; in test [6] it was 0.0151; in test [7] it was 0.126. Besides, the composite z-score in test [8] is 0.166; in [9], 0.256; in [10], 0.721. This compound also yielded a z-score in test [2] of -0.835.
With `C[C@H]1CC[C@H]2C(=O)N[C@H](Cc3ccccc3)C(=O)N2[C@@H]1c1ccccc1`, the composite z-score in [1] is -1.38; in [3], 0.395; in test [4], -0.742; in test [5], -0.194; in [6], -0.127; in test [7], 0.37. Also, the figures for the composite z-score in [8], in [9] and in [10] were -0.0428, 0.51 and -0.009, respectively. Also, the z-score in [2] is -0.283.
As for `CC(C)[C@@H](OCc1ccccc1)[C@H](C)C=NO[C@@H](C)c1cn([C@H](CO)Cc2ccccc2)nn1`, the composite z-score was 0.402 in [1]; 0.277 in test [3]; -0.38 in test [4]; -0.281 in test [5]; -0.135 in test [6]; -0.273 in [7]. The values for the composite z-score in test [8], in test [9] and in test [10] were 0.0715, 0.217 and -0.0804, respectively. This compound yielded a z-score in test [2] of -1.87.
As for `COc1ccc(COC(=O)NN=C2C[C@@H](O)[C@@H](O)[C@@H]3[C@@H]4C(=O)N(Cc5ccccc5)C(=O)[C@@H]4CC[C@@H]23)cc1`, the composite z-score was 0.183 in test [1]; 0.379 in test [3]; -0.234 in test [4]; -0.515 in test [5]; -0.128 in [6]; 0.0278 in test [7]. Further, the results for the composite z-score in [8], in test [9] and in test [10] were -0.216, 0.0762 and -0.125, respectively. For the same compound, the z-score in test [2] amounted to 0.605.
As to `COc1ccc(COC(=O)NN=C2C[C@@H](O)[C@@H](O)[C@@H]3[C@@H]4C(=O)N([C@@H](C)c5ccccc5)C(=O)[C@@H]4CC[C@@H]23)cc1`, the composite z-score in test [1] is -0.372; in test [3], 0.609; in test [4], -0.213; in test [5] it was -0.392; in test [6] it was -0.169; in [7], 0.0121. The composite z-score in [8] is -0.288; in test [9], 0.51; in test [10], 0.0288. This compound registered a z-score in test [2] of 0.426.
For the compound `CC(C)=NOC(C)CN1CCCCc2nc(C)c(C)cc21` (stereo not given), the composite z-score in [1] is 0.103; in test [3], 0.576; in [4], -0.254; in [5], -0.66; in test [6] it was -0.113; in test [7], -0.0769. For the same compound, the composite z-score in test [8] is -0.198; in [9] it was 0.605; in test [10], -0.265. The z-score in [2] is -0.594.
Regarding `O=C1[C@H]2[C@H]3[C@H](O)[C@H](O)CC(=NO[C@@H]4O[C@H](CO)[C@@H](O)[C@H](O)[C@H]4O)[C@H]3CC[C@H]2C(=O)N1C[C@@H]1CCCO1`, the composite z-score in test [1] is -0.429; in test [3], 0.399; in test [4], -0.551; in test [5], -1.1; in test [6] it was -0.118; in test [7] it was -0.117. For the same compound, the composite z-score is -0.379 in test [8], -0.367 in test [9] and -0.0473 in test [10]. In test [2], the z-score was -0.232.
Regarding `O=C1[C@H]2[C@H]3[C@H](O)[C@H](O)CC(=NOC[C@@H](O)COCc4ccco4)[C@@H]3CC[C@H]2C(=O)N1c1cccc(Oc2ccccc2)c1`, the composite z-score in [1] was -0.645; in test [3], 0.103; in [4], 0.0705; in [5], -0.511; in test [6] it was -0.0758; in test [7], -0.289. In addition, the composite z-score is -0.29 in test [8], -0.0841 in [9] and 0.534 in test [10]. In test [2], the z-score is -0.739.
As for `CC(CCC(=O)OC[C@H]1O[C@H](C#Cc2ccccc2)C=C[C@@H]1Oc1ccc(C)cc1)=NOC(C)CN1CCCCc2nc(C)c(C)cc21` (stereo not given in full), the composite z-score was 0.686 in test [1]; -0.132 in [3]; -0.19 in [4]; 0.571 in test [5]; -0.197 in [6]; -0.0626 in test [7]. In addition, the composite z-score in [8] was -0.257; in test [9] it was -0.0043; in test [10], 1.53. In test [2], this compound came in with a z-score of -1.17.
As to `CON=C(C)CCN1CCc2nc(-c3ccccc3)c(-c3ccccc3)cc2C1`, the composite z-score in [1] was -0.539; in test [3], -0.117; in test [4], 0.709; in test [5] it was 0.0504; in test [6], -0.219; in [7], -0.0011. Besides, the composite z-score in test [8] was 0.107; in test [9], 0.0735; in test [10], -0.107. The same compound had a z-score in [2] of -4.3.
With `CCc1cc2c(nc1CC)CCN(CCC(C)=NOCC[C@@H]1C=C[C@H](OC(C)=O)[C@@H](COC(C)=O)O1)C2`, the composite z-score was 1.11 in [1]; 0.879 in test [3]; -0.307 in [4]; -1.2 in test [5]; 0.0209 in [6]; -0.167 in [7]. In addition, the composite z-score was -0.4 in test [8], 1.01 in [9] and 0.147 in test [10]. This compound also gave a z-score in test [2] of -0.879.
With `CCOC(=O)[C@H](CC(C)C)NC(=O)CCC1CC(OC(=O)NCCc2ccc(F)cc2)CC2(CCCC(COC(=O)NCc3cccc(C(F)(F)F)c3)O2)O1` (stereo not given in full), the composite z-score in test [1] is 1.38; in test [3] it was 0.605; in test [4], -0.134; in test [5], -0.448; in test [6], -0.129; in test [7], -0.154. Moreover, the values for the composite z-score in [8], in test [9] and in test [10] were 0.28, 0.274 and 0.342, respectively. Further, the z-score in test [2] was -0.0709.
In the case of `CCOC(=O)[C@H](CC(C)C)NC(=O)CCC1CC(OC(=O)NCc2ccc3c(c2)OCO3)CC2(CCCC(COC(=O)NCCc3ccccc3OC)O2)O1` (stereo not given in full), the composite z-score is 1.31 in test [1]; 0.613 in [3]; 0.618 in test [4]; -0.375 in test [5]; -0.298 in test [6]; -0.0626 in test [7]. The values for the composite z-score in test [8], in [9] and in test [10] were -0.41, 0.389 and 0.556, respectively. The z-score in test [2] was -0.621.
For the compound `CO[C@H]1C[C@@H]2C[C@H](O)CC(CC(=O)O[C@@H](C=CCC(C)C)C[C@@H]3CC[C@H](C)[C@@H](C1)O3)O2`, the composite z-score in test [1] is 1.27; in test [3], 0.748; in test [4] it was -0.126; in test [5], -0.468; in test [6], -0.0194; in [7], 0.0815. The figures for the composite z-score in [8], in test [9] and in test [10] were -0.447, 0.536 and 1.63, respectively. The compound further displayed a z-score in test [2] of -0.763.
Consider `CC(=O)OC[C@H]1O[C@H](CCON=C(C)C)C=C[C@@H]1OC(C)=O`, for which the composite z-score in test [1] was -0.306; in test [3], 0.304; in test [4], -0.42; in [5], -0.268; in test [6], -0.152; in test [7], -0.0769. The composite z-score in test [8] is -0.324; in test [9], 0.3; in test [10], 0.501. For the same compound, in test [2], the z-score is -0.684.
On to `Cc1ccc2[nH]c3nc(CCCn4ccnc4-c4ccccc4)nnc3c2c1`, for which the composite z-score in test [1] was 0.0596; in test [3], 0.635; in [4], 0.308; in test [5], -1.02; in test [6], -0.101; in test [7], 0.191. In addition, the composite z-score in [8] was -0.344; in test [9], 0.666; in test [10] it was 0.335. In [2], this compound registered a z-score of -0.544.
For `C[C@@H](c1ccccc1)N1C(=O)[C@H]2[C@H]3[C@H](O)[C@H](O)CC(=NOC[C@@H](O)COCc4ccco4)[C@H]3CC[C@H]2C1=O`, the composite z-score is -0.788 in test [1]; 0.858 in [3]; -0.858 in test [4]; -1.65 in test [5]; -0.196 in test [6]; 0.0952 in [7]. Also, the composite z-score in [8] was -0.285; in [9], -0.175; in test [10] it was -0.0662. In test [2], this compound had a z-score of -0.978.
`O=C1C=C[C@@H](O)[C@@H]2[C@@H]3C(=O)N(Cc4ccc5c(c4)OCO5)C(=O)[C@@H]3CC[C@@H]12`: the composite z-score in [1] was 0.701; in test [3], 0.57; in test [4], -0.112; in test [5], -0.508; in [6], -0.147; in test [7] it was -0.0626. In addition, the composite z-score in test [8] was -0.238; in test [9], -0.127; in [10] it was 0.123. Further, the z-score in test [2] is -0.322.
